Experiment [1] can be described thus: NCI Yeast Anticancer Drug Screen. Data for the rad50 strain (AID 155).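 Further: 0% = growth of vehicle-only cultures of the same strain.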 Particulars: S. cerevisiae rad50 strain growth inhibition; at 50.0 µM; hits give high values. A digest of the protocol:
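Compounds were tested on a yeast strain with an engineered DNA damage repair alteration; the reported value is growth inhibition normalised to vehicle treatment.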

A short description of experiment [2]: NCI Yeast Anticancer Drug Screen. Data for the mec2-1 strain (AID 157). The conditions noted are these: S. cerevisiae mec2-1 strain, at 50.0 µM, hits give high values. In a few lines: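 Compounds were applied to mec2-1 yeast cells. Their growth was then compared with that of vehicle-treated cultures to give growth inhibition.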
A short description of experiment [3]: NCI Yeast Anticancer Drug Screen. Data for the sgs1 mgt1 strain (AID 161).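 Further: 0% = growth of cultures given vehicle only.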 Particulars: S. cerevisiae sgs1 mgt1 strain, at 50.0 µM, hits give high values. In a few lines: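 Compounds are added to genetically altered yeast, and growth is compared with cultures given vehicle alone to give percent inhibition.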
Experiment [4] can be described thus: NCI Yeast Anticancer Drug Screen. Data for the cln2 rad14 strain (AID 165).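 Further: 0% = growth equal to vehicle treated cultures.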 Particulars: S. cerevisiae cln2 rad14 strain, at 50.0 µM, hits give high values. A digest of the protocol:
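Strain: cln2 rad14 yeast, altered in cell cycle control and DNA damage repair. Read-out: growth inhibition vs vehicle.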

Experiment [5] is described as follows: NCI Yeast Anticancer Drug Screen. Data for the bub3 strain (AID 167). The conditions noted are these: S. cerevisiae bub3 mutant strain, at 50.0 µM, hits give high values. A digest of the protocol: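 Growth of a checkpoint-deficient yeast mutant is measured after compound exposure. Values represent inhibition relative to vehicle.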
Experiment [6] can be described thus: NCI Yeast Anticancer Drug Screen. Data for the mlh1 rad18 strain (AID 175). Particulars: S. cerevisiae mlh1 rad18 strain growth inhibition; at 50.0 µM; hits give high values. In a few lines:
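A repair-deficient yeast strain is exposed to test compound, and growth is scored relative to vehicle-treated controls.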

Compounds without any hit were thinned out: in the full panel of roughly 79,000, 15% have a hit. A number with no mark means an inactive call. Active and inactive are the calls of the source. No stated cut-off is given here; in the data, active means growth inhibition above about 70%; inactive means the rest.

Take `CSC(=S)N/N=C(\c1ccccc1)c1ccccn1`: the growth inhibition in experiment [1] is 0.3%; in experiment [2], 13.2%; in experiment [3] it was 0.85%; in experiment [4] it was 10.4%; in experiment [5], 21.2%; in experiment [6], 5.75%.
On to `FC(F)/C=C\c1ccccc1`, for which the growth inhibition was 8.85% in experiment [1]; -4.55% in experiment [2]; -10.4% in experiment [3]; -19.8% in experiment [4]; -16.9% in experiment [5]; 6.9% in experiment [6].
Turning to `CC1(C)OC2COC3OC(C)(C)OC3(CO)C2O1` (stereo not given), the growth inhibition in experiment [1] was -1.7%; in experiment [2] it was -17.8%; in experiment [3], -6.1%; in experiment [4], -4.9%; in experiment [5], 20.5%; in experiment [6], 5.15%.
Take `COc1ccc(C)cc1NC(=O)c1c(Br)c(Br)c(Br)c(Br)c1C(=O)O`: the growth inhibition was 4.25% in experiment [1]; -11.1% in experiment [2]; 10.4% in experiment [3]; 12.8% in experiment [4]; 6.8% in experiment [5]; 10.8% in experiment [6].
As to `CC(=O)Oc1cc(C)c(OC(C)=O)cc1C`, the growth inhibition in experiment [1] was -11.3%; in experiment [2], -14.3%; in experiment [3] it was 3.1%; in experiment [4], -1.85%; in experiment [5], 16.9%; in experiment [6] it was 14.3%.
Regarding `Cc1ncc2c(=O)c3c(oc2n1)c1ccccc1n3Cc1ccccc1`, the growth inhibition in experiment [1] was 8.75%; in experiment [2] it was 9.15%; in experiment [3], 15.2%; in experiment [4], 3.1%; in experiment [5], 11.7%; in experiment [6], -4.1%.
On to `Nc1nc(N)c2nc3c(nc2n1)CCCCCC3`, for which the growth inhibition in experiment [1] was 4.25%; in experiment [2], -4%; in experiment [3] it was 4.25%; in experiment [4] it was -19.4%; in experiment [5], -3.2%; in experiment [6], 2.55%.
In the case of `Cc1onc(-c2c(Cl)cccc2Cl)c1C(=O)Nc1ccc(Cl)c(Cl)c1Cl`, the growth inhibition in experiment [1] is -12.4%; in experiment [2] it was -14.7%; in experiment [3], -3.2%; in experiment [4], 12.1%; in experiment [5], 2.25%; in experiment [6], -8.25%.
Take `CCCCCn1[nH]nc(C(=O)OC)c1=O` (tested in a mixture with another compound): the growth inhibition was 18.8% in experiment [1]; 17.1% in experiment [2]; 23.1% in experiment [3]; 27.5% in experiment [4]; 30.5% in experiment [5]; 34.4% in experiment [6].
As for `CC(=O)OC1CC1(Br)Br` (stereo not given), the growth inhibition in experiment [1] was 6.3%; in experiment [2], -15.8%; in experiment [3], 18.6%; in experiment [4], -37.8%; in experiment [5], 6.5%; in experiment [6], 5.2%.
In the case of `CCN(C/C=C/CN(CC)C(=S)Nc1ccccc1)C(=S)Nc1ccccc1`, the growth inhibition in experiment [1] is 29.6%; in experiment [2] it was -7.85%; in experiment [3], 5.2%; in experiment [4], 18.8%; in experiment [5], -1.1%; in experiment [6], 9.8%.
As to `COC(=O)c1cc(-c2ccc(F)cc2)[nH]c(=O)c1C#N`, the growth inhibition in experiment [1] is 6.3%; in experiment [2], -10.4%; in experiment [3], 15.3%; in experiment [4], 13.4%; in experiment [5], -25.8%; in experiment [6] it was 16.6%.
Consider `CC1(O)Oc2c(cc(C(C)(C)C)cc2C(C)(C)C)C1=O` (stereo not given), for which the growth inhibition in experiment [1] was 17.4%; in experiment [2] it was -10.1%; in experiment [3] it was 18.2%; in experiment [4], -9%; in experiment [5] it was 23.6%; in experiment [6], 42.6%.
For the compound `NC12CCC(CC1)C2`, the growth inhibition in experiment [1] is -14.3%; in experiment [2], 13.3%; in experiment [3], -14.1%; in experiment [4], -6.25%; in experiment [5], -10.4%; in experiment [6], -4.8%.
With `CCC[CH2][Sn]([CH2]CCC)([O]C(=O)c1ccc(OC)c(OC)c1OC)[O][Sn]([CH2]CCC)([CH2]CCC)[O]C(=O)c1ccc(OC)c(OC)c1OC`, the growth inhibition in experiment [1] is 85.7% (active); in experiment [2], 85% (active); in experiment [3] it was 86.3% (active); in experiment [4], 85.2% (active); in experiment [5], 87.2% (active); in experiment [6], 86.3% (active).
In the case of `COCCNC(c1ccccc1)C(O)c1ccccc1` (stereo not given), the growth inhibition was 6.4% in experiment [1]; -15.6% in experiment [2]; -5.15% in experiment [3]; -33% in experiment [4]; 7.5% in experiment [5]; -7.85% in experiment [6].
For `CCSCCCCSCC`, the growth inhibition is -2.85% in experiment [1]; -34.4% in experiment [2]; -15.7% in experiment [3]; 3.35% in experiment [4]; 6.3% in experiment [5]; -2.2% in experiment [6].
As for `CSc1ncnc2c1ccn2C1OC(COP(=O)(O)O)C(O)C1O` (stereo not given), the growth inhibition was 21.8% in experiment [1]; -1.35% in experiment [2]; -3.4% in experiment [3]; -2.45% in experiment [4]; -37% in experiment [5]; -2.15% in experiment [6].
As to `O=C(O)C(Cc1ccccc1)c1ccc(Cl)cc1` (stereo not given), the growth inhibition in experiment [1] was 38.1%; in experiment [2], 27.3%; in experiment [3], 43.1%; in experiment [4], 20.6%; in experiment [5] it was 41.8%; in experiment [6] it was 25.9%.
For the compound `CC[N+](C)(CC)CCOC(=O)C(C1=CCCCC1)C1(O)CCCCC1` (stereo not given), the growth inhibition in experiment [1] is 3.05%; in experiment [2], -15.8%; in experiment [3], -27.5%; in experiment [4], -48.9%; in experiment [5], 2.5%; in experiment [6] it was -16.6%.

Values taken from PubChem BioAssay (NCI).
